PubChem BioAssay AID2384 (Southern Research Specialized Biocontainment Screening …, 2010)
Out of some 2,300 compounds screened, about 1,100 (48%) were called active. No rule for the calls is given here. The set was probably picked from earlier hits. The list shows a part of the results. Where a call stands in place of a potency, no number is given. Potency and affinity values are given separately.

Assay: S. typhi counter-screen signal inhibition – fluorescence, 4 h, counter-screen for PhoP regulon inhibitor project, dose response (AID 2384)
Conditions: S. typhi GFP reporter counter-screen; series mostly up to 150 µM
In the case of `CCN(CC)CCOC(=O)c1ccc(N/C=C(/C#N)c2nc(-c3ccc(OC)c(OC)c3)cs2)cc1`, the inhibition is reported as “inactive”. With `O=C(CSC1=NCCS1)Nc1nc2c(s1)CCCC2` the inhibition was “inactive”. With `O=C(CSc1cccc2cccnc12)Nc1ccc(S(=O)(=O)N2CCOCC2)cc1` the inhibition was “inactive”. For `CC(=O)c1c(C)nc(-c2cccc([N+](=O)[O-])c2)n1O`, the inhibition was “inactive”. In the case of `CC(=O)Nc1cc(-c2ccc(Cl)cc2)[nH]n1`, the inhibition is reported as “inactive”. With `Cc1ccc(C(=O)NCC(=O)NCCc2ccc(S(N)(=O)=O)cc2)s1` the inhibition was “inactive”. In the case of `N#Cc1nc(COc2ccc(Br)cc2)oc1NCCCn1ccnc1`, the inhibition is reported as “inactive”. For `O=C1CCCN1c1ccc(CNS(=O)(=O)c2ccc(F)cc2)cc1`, the inhibition was “inactive”. With `COc1ccccc1C(=O)Nc1nnc(-c2ccc(Cl)cc2)o1` the inhibition was “inactive”. For `COc1cccc(-c2nc(CS(=O)CC(=O)NCCCOC(C)C)c(C)o2)c1` (stereo unspecified), the inhibition was “inactive”. With `COc1ccc(S(=O)(=O)NCCSCc2ccco2)cc1Cl` the inhibition was “inactive”. With `O=C(N/N=C\c1c[nH]c2ccccc12)c1ccc(O)cc1` the inhibition was “inactive”. In the case of `Cn1c(N/N=C/c2c[nH]c3ccccc23)nc2ccccc21`, the inhibition is reported as “inactive”. In the case of `COc1cc(C(=O)N/N=C/c2coc3ccccc3c2=O)cc(OC)c1OC`, the inhibition is reported as “inactive”. With `O=C1CC(=O)CC(c2ccco2)C1` the inhibition was “inactive”. With `FC(F)Oc1ccc(NC(=S)NCc2nc3ccccc3[nH]2)cc1` the inhibition was “inactive”. In the case of `Cc1nn(-c2ccccc2)c(C)c1/C=N/n1c(-c2ccc(C(C)(C)C)cc2)n[nH]c1=S`, the inhibition is reported as “inactive”. For `O=C1CCCN1CCC1CCN(C2CC(=O)N(c3ccc(Cl)cc3)C2=O)CC1` (stereo unspecified), the inhibition was “inactive”. With `COc1ccc(-c2cc(=NCC(=O)O)c3ccccc3o2)cc1` the inhibition was “inactive”. For `COc1ccc(C(=O)Oc2ccc(/C=N/O)cc2)cc1`, the inhibition was “inactive”. In the case of `CCCC1=C(C(=O)OCC)C(c2ccc(O)cc2)n2ncnc2N1` (stereo unspecified), the inhibition is reported as “inactive”. With `Cc1cc2ccccc2c(=O)n1CC(=O)NCCC1=CCCCC1` the inhibition was “inactive”. With `Cc1ccccc1C(=O)c1cccn1CC(=O)NCCC1=CCCCC1` the inhibition was “inactive”. For `Cc1nc(C)c(-c2ccc(SCc3ccccc3F)nn2)s1`, the inhibition was “inactive”. In the case of `O=C(O)c1cn(-c2ccc(F)cc2)c2cc(Cl)c(F)cc2c1=O`, the inhibition is reported as “inactive”. With `COC(=O)C(O)(c1c(C)[nH]n(-c2ccccc2)c1=O)C(F)(F)F` (stereo unspecified) the inhibition was “inactive”. With `CN(C)C(=O)COC(=O)/C=C/c1ccccc1[N+](=O)[O-]` the inhibition was “inactive”. In the case of `CCCC(c1nnnn1Cc1ccc(OC)cc1)N1CCN(c2ccccc2OC)CC1` (stereo unspecified), the inhibition is reported as “inactive”. For `Cc1nc2scc(C)n2c(=O)c1S(=O)(=O)N1CCN(c2cccc(C(F)(F)F)c2)CC1`, the inhibition was “inactive”. For `O=c1cc(-c2ccccc2)nc(N2CCN(Cc3ccccc3)CC2)[nH]1`, the inhibition was “inactive”. In the case of `COc1ccccc1Oc1coc2c(CN3CCN(C)CC3)c(O)ccc2c1=O`, the inhibition is reported as “inactive”. For `CCCCCN1C(=O)/C(=C/c2c(N3CCc4ccccc4C3)nc3ccccn3c2=O)SC1=S`, the inhibition was “inactive”. With `Cc1ccc(-n2ncc3c(=O)[nH]cnc32)c(C)c1` the inhibition was “inactive”. With `CCCCN(CCCC)CCNC(=O)CSCc1ccc(C)cc1` the inhibition was “inactive”. With `COc1ccc(N2C(=O)CC(N3CC=C(c4ccccc4)CC3)C2=O)cc1` (stereo unspecified) the inhibition was “inactive”. For `Brc1ccc2c(c1)CN1CCCC1=N2`, the inhibition was “inactive”. With `CC(C)[C@@H](C(=O)NC1CCCC1)N1C(=O)N2CCc3c([nH]c4ccccc34)[C@@]2(C)C1=O` the inhibition was “inactive”. With `O=C(N/N=C/c1ccc(F)c(F)c1)c1cc2c(s1)-c1ccccc1CC2` the inhibition was “inactive”. For `COc1cc(CNc2ccc(N3CCN(C(C)=O)CC3)cc2)ccc1OCc1ccccc1`, the inhibition was “inactive”. With `COc1cccc(CNC23CC4CC(CC(C4)C2)C3)c1OCc1ccccc1` the inhibition was “inactive”. For `COc1ccc(Cl)cc1NC(=O)c1cc(-c2ccccc2)on1`, the inhibition was “inactive”. In the case of `O=c1c2ccccc2nc(-c2ccoc2)n1CCc1ccccc1`, the inhibition is reported as “inactive”. With `CCc1nc(SCC(=O)NCCc2ccccc2)c2c(=O)n(C)c(=O)n(C)c2n1` the inhibition was “inactive”. In the case of `Cn1c(=O)c2c(nc(Br)n2CCSc2nc3ccccc3o2)n(C)c1=O`, the inhibition is reported as “inactive”. For `CC1(C)CC(CCNC(=O)c2ccc(-n3cnnn3)cc2)CC(C)(C)N1`, the inhibition was “inactive”. In the case of `COc1ccc(C(=O)Nc2cc3c(cc2OC)CCCC3)cc1Br`, the inhibition is reported as “inactive”. In the case of `Nn1cnnc1SCC(=O)Nc1ccc(C2CCCCC2)cc1`, the inhibition is reported as “inactive”. For `O=C(Nc1ccc2c(c1)nc1n2CCN(Cc2ccccc2)C1)c1cccs1`, the inhibition was “inactive”. In the case of `c1ccc(-c2nc(NC3CC3)nc(-n3ccnc3)n2)cc1`, the inhibition is reported as “inactive”. In the case of `Cc1ccccc1Oc1ccc(Oc2ccccc2C)nn1`, the inhibition is reported as “inactive”. In the case of `CC1CCN(C(=O)C2CCCN(S(C)(=O)=O)C2)CC1` (stereo unspecified), the inhibition is reported as “inactive”. In the case of `C[N+]1(C)C2CCC1CC(OC(=O)c1ccccc1)C2` (stereo unspecified), the inhibition is reported as “inactive”. In the case of `CCN(CC)C(=O)C1CCN(Cc2ccc(Br)cc2)CC1`, the inhibition is reported as “inactive”. For `CN(C)C=NC(=O)c1cc(C(=O)c2ccc(Cl)cc2Cl)c[nH]1`, the inhibition was “inactive”. With `COc1ccc(N2C3=C(CC4=C2CC(C)(C)CC4=O)C(=O)CC(C)(C)C3)cc1` the inhibition was “inactive”. For `COc1ccc(Cl)cc1NC(=O)CN(C)CC(=O)Nc1ccccc1C(F)(F)F`, the inhibition was “inactive”.
